The structures appear in SMILES notation. Several values for one entry are separate records, joined by “and”; a condition that tells them apart may be missing. Equal entries are not always repeated. Results filed as inconclusive are left out. More than one record can exist for a structure, and the calls need not agree. Activity calls are given as the source filed them. The calls were made as follows, unless noted: active = hit-call score of the fitted dose curve at least 0.9, where 1 is the maximum; inconclusive = response in the unintended direction; inactive = score below 0.9.

Test [1] deals with zebrafish Peroxisome Proliferator-activated Receptor gamma (PPARg), gene 557037. The test is described as follows: ATG_zfPPARg_XSP2: Attagene TRANS-FACTORIAL Multi-Species (XSP2) HepG2 Assay for zebrafish Peroxisome Proliferator-activated Receptor gamma (PPARg) (AID 2283833).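 Also: actives increase reporter signal over DMSO so AC50 reflects activation.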 An outline of the steps:
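HepG2 cells transiently transfected with GAL4-UAS reporter units expressing a zebrafish PPARg–GAL4 chimera; compound exposure 24 h. Reporter mRNA quantified by RT-PCR with fluorescent labelling and capillary electrophoresis; gain of signal fitted relative to DMSO baseline.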

Test [2] concerns turtle Thyroid Hormone Receptor, alpha (TRa), gene 101949057. Nature of the test: ATG_trTRa_XSP2: Attagene TRANS-FACTORIAL Multi-Species (XSP1) HepG2 Assay for turtle Thyroid Hormone Receptor, alpha (TRa) (AID 2283834).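 Also: hits raise reporter mRNA over the DMSO baseline so AC50 marks activators.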 An outline of the steps:
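HepG2 cells transiently transfected with multiplexed GAL4-UAS reporter units expressing chimeric NR-Gal4 proteins were dosed for 24 hours. Reporter mRNA was quantified by RT-PCR with 6-FAM labelling and capillary electrophoresis, gain of signal scored against DMSO.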

Test [3] can be described thus: ATG_M_61_XSP2: Attagene TRANS-FACTORIAL Multi-Species (XSP2) HepG2 Assay for M61 Transcription Factor (Internal Marker) (AID 2283835; active = hit-call score of the fitted dose curve at least 0.9, where 1 is the maximum; inactive = score below 0.9;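 also: active means a rise in signal above the DMSO baseline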). An outline of the steps: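 Signal was mRNA induction detected as fluorescence after RT-PCR and capillary electrophoresis, analysed in the gain direction with DMSO as baseline. HepG2 cells transiently carrying reporter constructs received chemicals for 24 h.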

Test [4] has as its target zebrafish Thyroid Hormone Receptor beta (TRb), thrb (gene 30607) (UniProt Q9PVE4). Nature of the test: ATG_zfTRb_XSP2: Attagene TRANS-FACTORIAL Multi-Species (XSP1) HepG2 Assay for zebrafish Thyroid Hormone Receptor beta (TRb) (AID 2283836).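 As to AC50: potency for induction of reporter signal above DMSO so agonist direction.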 Put shortly: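 Reporter transcripts were measured by RT-PCR with fluorescent primer extension and capillary electrophoresis, 24 h after chemical dosing of transiently transfected HepG2 cells. Activity was scored as upward signal versus DMSO baseline.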

In test [5] the target is human Thyroid hormone Receptor alpha (TRa), THRA (gene 7067) (UniProt P10827). Nature of the test: ATG_hTRa_XSP2: Attagene TRANS-FACTORIAL Multi-Species (XSP2) HepG2 Assay for human Thyroid hormone Receptor alpha (TRa) (AID 2283838). Put shortly:
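Gain-of-signal in reporter mRNA, relative to DMSO, after 24 h dosing of transfected HepG2; quantitation by RT-PCR fragment analysis on capillary electrophoresis.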

Test [6] deals with frog Thyroid hormone Receptor alpha (TRa), thra-a (gene 397942) (UniProt P15204). The test is described as follows: ATG_frTRa_XSP2: Attagene TRANS-FACTORIAL Multi-Species (XSP2) HepG2 Assay for frog Thyroid hormone Receptor alpha (TRa) (AID 2283839).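 As to AC50: AC50 reflects induction of frog TRa-driven reporter mRNA above DMSO baseline.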 An outline of the steps: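 HepG2 cells transiently transfected with multiplexed GAL4-UAS reporter units expressing chimeric frog TRα-Gal4; reporter mRNA read 24 h after dosing by RT-PCR, FAM-labelled primer extension, HpaI digest and capillary electrophoresis. Gain of signal fitted versus DMSO.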
Chain of frog Thyroid hormone Receptor alpha (TRa), thra-a (gene 397942) (P15204 whole entry, looked up, the tested form may be a part): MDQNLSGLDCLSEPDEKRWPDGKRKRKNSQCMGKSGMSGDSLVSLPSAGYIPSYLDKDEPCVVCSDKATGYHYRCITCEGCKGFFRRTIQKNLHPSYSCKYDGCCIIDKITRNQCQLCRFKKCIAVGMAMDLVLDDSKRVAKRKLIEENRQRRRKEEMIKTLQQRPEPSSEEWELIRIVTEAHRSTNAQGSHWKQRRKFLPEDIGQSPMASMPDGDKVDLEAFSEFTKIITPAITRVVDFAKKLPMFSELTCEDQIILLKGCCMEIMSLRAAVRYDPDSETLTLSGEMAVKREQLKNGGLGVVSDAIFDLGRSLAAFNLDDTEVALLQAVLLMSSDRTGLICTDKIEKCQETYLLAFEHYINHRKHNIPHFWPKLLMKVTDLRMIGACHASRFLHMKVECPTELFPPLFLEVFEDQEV

Test [7] concerns the target human Thyroid hormone Receptor beta (TRb), THRB (gene 7068) (UniProt P10828). Nature of the test: ATG_hTRb_XSP2: Attagene TRANS-FACTORIAL Multi-Species (XSP2) HepG2 Assay for human Thyroid hormone Receptor beta (TRb) (AID 2283840).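 Also: actives raise reporter mRNA so potency reflects agonist-like gain of signal.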 An outline of the steps:
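HepG2 cells were transiently transfected with GAL4-UAS multiplexed reporter units expressing chimeric NR-Gal4 proteins, dosed 24 h; reporter mRNA was quantified by RT-PCR, fluorescent labeling, HpaI digestion and capillary electrophoresis, fitted for gain of signal versus DMSO.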

A short description of test [8]: CEETOX_H295R_OHPREG_noMTC: CeeTox H295R High-throughput Steroidogenesis Assay for OH-Pregnenolone (OHPREG), maximum tolerated concentration (MTC) filtered results only (AID 2283912; active = hit-call score of the fitted dose curve at least 0.9, where 1 is the maximum; inactive = score below 0.9). To be noted: actives raise or lower the signal. Put shortly:
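Readout is HPLC-MS/MS quantification of 17alpha-hydroxypregnenolone released by forskolin-stimulated H295R cells over 48 h of chemical exposure, DMSO as baseline.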

A short description of test [9]: CEETOX_H295R_OHPROG_noMTC: CeeTox H295R High-throughput Steroidogenesis Assay for OH-Progesterone (OHPROG), maximum tolerated concentration (MTC) filtered results only (AID 2283914; active = hit-call score of the fitted dose curve at least 0.9, where 1 is the maximum; inactive = score below 0.9). To be noted: actives raise or lower the signal. An outline of the steps: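 Analysis uses all tested concentrations, without maximum-tolerated-concentration screening by MTT. H295R cells, forskolin-primed (10 uM, 48 h), receive chemical for 48 h; hormone in medium measured by HPLC-MS/MS, with bidirectional curve fitting against DMSO.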

A short description of test [10]: CEETOX_H295R_ANDR_noMTC: CeeTox H295R High-throughput Steroidogenesis Assay for Androstenedione (ANDR), maximum tolerated concentration (MTC) filtered results only (AID 2283915; active = hit-call score of the fitted dose curve at least 0.9, where 1 is the maximum; inactive = score below 0.9). The note with it: actives raise or lower the signal. An outline of the steps: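 Androstenedione secreted into medium was measured by LC-MS/MS after MTBE extraction. Human adrenal H295R cells received 10 uM forskolin for 48 h before 48 h chemical exposure (0.1% DMSO). Gain or loss fitted against DMSO, including concentrations above the MTT-derived MTC.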

Test [11] in a line: CEETOX_H295R_ESTRADIOL_noMTC: CeeTox H295R High-throughput Steroidogenesis Assay for Estradiol, maximum tolerated concentration (MTC) filtered results only (AID 2283919; active = hit-call score of the fitted dose curve at least 0.9, where 1 is the maximum; inactive = score below 0.9). The note with it: actives raise or lower the signal. An outline of the steps: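 Readout: dansyl-derivatized estradiol quantified by LC-MS/MS in medium from H295R cells dosed 48 h (0.1% DMSO) following 48 h forskolin (10 uM) prestimulation. Gain or loss of signal fitted against DMSO; no MTC filtering applied.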

Test [12] can be described thus: CEETOX_H295R_PROG_noMTC: CeeTox H295R High-throughput Steroidogenesis Assay for Progesterone (PROG), maximum tolerated concentration (MTC) filtered results only (AID 2283920; active = hit-call score of the fitted dose curve at least 0.9, where 1 is the maximum; inactive = score below 0.9). To be noted: actives raise or lower the signal. Put shortly: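 Progesterone synthesis in the human adrenal line H295R is measured by HPLC-MS/MS after 48 h chemical exposure following 48 h forskolin (10 uM) stimulation. Activity in either direction is fitted relative to DMSO.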

Test [13] in a line: CEETOX_H295R_ESTRONE_noMTC: CeeTox H295R High-throughput Steroidogenesis Assay for Estrone, maximum tolerated concentration (MTC) filtered results only (AID 2283921; active = hit-call score of the fitted dose curve at least 0.9, where 1 is the maximum; inactive = score below 0.9). To be noted: actives raise or lower the signal. Put shortly: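 Estrone in spent medium, quantified by tandem MS following dansyl chloride derivatization, after 48 h chemical exposure (0.1% DMSO) of forskolin-prestimulated (10 uM, 48 h) H295R cells; concentrations not MTC-filtered, bidirectional fit against DMSO.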

Test [14] is described as follows: CEETOX_H295R_TESTO_noMTC: CeeTox H295R High-throughput Steroidogenesis Assay for Testosterone (TESTO), maximum tolerated concentration (MTC) filtered results only (AID 2283924; active = hit-call score of the fitted dose curve at least 0.9, where 1 is the maximum; inactive = score below 0.9). The note with it: actives raise or lower the signal. An outline of the steps: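 Medium testosterone, measured by HPLC-MS/MS after liquid-liquid extraction, was fitted in both directions relative to DMSO without MTC filtering. Adrenal H295R cells received 48 h chemical exposure (0.1% DMSO final) after 48 h forskolin (10 uM) prestimulation; viability by MTT.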

Test [15] deals with PGR (gene 5241) (UniProt P06401). The test is described as follows: TOX21_PR_BLA_Followup_Antagonist_ratio: Tox21 HEK293 Progesterone Receptor (PR) Antagonism Beta-lactamase Follow-Up Assay, Ratio (AID 2283934). Put shortly:
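Read-out: blue/green beta-lactamase FRET ratio (cleaved ch2 over uncleaved ch1), fitted relative to DMSO baseline. Cells: PR-UAS-bla HEK293T, GAL4-UAS reporter, stimulated with 1 nM R5020 final; 16 hr compound exposure, 37C.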

Test [16] is described as follows: TOX21_PR_BLA_Followup_Agonist_viability: Viability Assessment in the Tox21 HEK293 Progesterone Receptor (PR) Agonism Beta-lactamase Follow-Up Assay (AID 2283935).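 Also: signal loss means lower viability so actives are cytotoxic.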 An outline of the steps:
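Luminescent ATP quantitation (CellTiter-Glo, 30 min, room temperature) in the same wells as the beta-lactamase read, on PR-UAS-bla HEK293T cells exposed to compound for 16 hr at 37C in 2% charcoal-stripped serum.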

The nature of test [17]: TOX21_PR_BLA_Followup_Antagonist_viability: Viability Assessment in the Tox21 HEK293 Progesterone Receptor (PR) Antagonism Beta-lactamase Follow-Up Assay (AID 2283936).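 Also: cells exposed to compound with R5020 agonist for 16 h; hits lower the luminescence signal meaning cytotoxicity.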 Put shortly:
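PR-UAS-bla HEK293T cells in medium with 2% charcoal-stripped FBS were treated with compounds plus R5020 for 16 hr at 37C. After the beta-lactamase read, CellTiter-Glo was added to the same wells and luminescence read after 30 min at room temperature.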

Test [18] is described as follows: ATG_XTT_Cytotoxicity_XSP2: Cytotoxicity Assessment in the Attagene TRANS-FACTORIAL Multi-Species (XSP2) HepG2 Assay (AID 2283837). Put shortly: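 XTT-based cell number read-out in human HepG2 liver cells carrying transfected reporter units, measured 24 h after chemical dosing. Activity is signal loss versus DMSO baseline.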
The target of test [19] is PGR (gene 5241) (UniProt P06401). The test is described as follows: TOX21_PR_BLA_Followup_Agonist_ratio: Tox21 HEK293 Progesterone Receptor (PR) Agonism Beta-lactamase Follow-Up Assay, Ratio (AID 2283933). An outline of the steps: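 Read-out: ratio of cleaved (ch2) to uncleaved (ch1) beta-lactamase substrate fluorescence, gain-of-signal relative to DMSO baseline. Cells: PR-UAS-bla HEK293T, 2% charcoal-stripped FBS; compound exposure 16 hr, 37C; substrate 2 hr, RT.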
Chain of PGR (gene 5241) (P06401 whole entry, looked up, the tested form may be a part): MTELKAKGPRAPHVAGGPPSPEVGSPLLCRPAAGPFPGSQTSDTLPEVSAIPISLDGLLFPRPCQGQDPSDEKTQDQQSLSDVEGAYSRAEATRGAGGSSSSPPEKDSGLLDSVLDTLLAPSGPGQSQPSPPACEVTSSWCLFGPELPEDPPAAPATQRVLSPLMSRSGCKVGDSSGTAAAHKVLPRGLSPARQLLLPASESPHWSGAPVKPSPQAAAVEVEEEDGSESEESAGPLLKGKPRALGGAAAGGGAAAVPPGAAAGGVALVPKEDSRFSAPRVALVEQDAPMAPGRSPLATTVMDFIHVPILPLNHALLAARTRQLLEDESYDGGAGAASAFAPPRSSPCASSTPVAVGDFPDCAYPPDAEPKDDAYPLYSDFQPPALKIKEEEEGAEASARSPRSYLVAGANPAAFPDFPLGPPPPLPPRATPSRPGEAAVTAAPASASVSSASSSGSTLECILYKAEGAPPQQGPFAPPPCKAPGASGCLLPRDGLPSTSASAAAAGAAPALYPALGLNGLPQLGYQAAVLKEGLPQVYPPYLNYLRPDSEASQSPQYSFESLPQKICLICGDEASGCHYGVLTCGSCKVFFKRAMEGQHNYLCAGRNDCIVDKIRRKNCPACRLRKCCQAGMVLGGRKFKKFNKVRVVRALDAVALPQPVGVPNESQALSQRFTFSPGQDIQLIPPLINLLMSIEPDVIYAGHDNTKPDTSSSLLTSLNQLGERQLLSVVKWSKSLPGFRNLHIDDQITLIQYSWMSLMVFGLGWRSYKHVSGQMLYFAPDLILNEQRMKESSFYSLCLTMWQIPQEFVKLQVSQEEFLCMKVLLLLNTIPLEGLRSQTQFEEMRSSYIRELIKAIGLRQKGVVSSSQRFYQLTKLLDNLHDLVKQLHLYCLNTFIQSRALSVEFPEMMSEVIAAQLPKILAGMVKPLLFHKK

Test [20] has the same target. The test is described as follows: TOX21_PR_LUC_Followup_Agonist: Tox21 HEK293 Progesterone Receptor (PR) Agonism Luciferase Follow-Up Assay (AID 2283937; active = hit-call score of the fitted dose curve at least 0.9, where 1 is the maximum; inactive = score below 0.9). Put shortly: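 Luminescence read-out (ONE-Glo, 30 min at room temperature) of PR-driven luciferase in HEK293-PR-A-luc cells after 16 h compound exposure at 37C; gain of signal fitted relative to DMSO baseline.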

Chain of human Thyroid hormone Receptor alpha (TRa), THRA (gene 7067) (P10827 whole entry, looked up, the tested form may be a part): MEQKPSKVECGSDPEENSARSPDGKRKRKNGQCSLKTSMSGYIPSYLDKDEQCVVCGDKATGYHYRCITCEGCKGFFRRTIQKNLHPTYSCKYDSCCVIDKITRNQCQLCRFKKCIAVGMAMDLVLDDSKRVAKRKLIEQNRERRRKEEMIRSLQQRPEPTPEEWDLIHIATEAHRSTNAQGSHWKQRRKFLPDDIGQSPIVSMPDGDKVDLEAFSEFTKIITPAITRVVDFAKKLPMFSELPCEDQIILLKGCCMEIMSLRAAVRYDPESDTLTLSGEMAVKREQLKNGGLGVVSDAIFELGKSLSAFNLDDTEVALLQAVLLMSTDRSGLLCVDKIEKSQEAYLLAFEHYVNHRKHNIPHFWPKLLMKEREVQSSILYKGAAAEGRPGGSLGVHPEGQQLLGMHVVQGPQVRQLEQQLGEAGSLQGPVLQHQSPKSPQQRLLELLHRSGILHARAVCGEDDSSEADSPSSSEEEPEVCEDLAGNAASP
Chain of zebrafish Thyroid Hormone Receptor beta (TRb), thrb (gene 30607) (Q9PVE4 whole entry, looked up): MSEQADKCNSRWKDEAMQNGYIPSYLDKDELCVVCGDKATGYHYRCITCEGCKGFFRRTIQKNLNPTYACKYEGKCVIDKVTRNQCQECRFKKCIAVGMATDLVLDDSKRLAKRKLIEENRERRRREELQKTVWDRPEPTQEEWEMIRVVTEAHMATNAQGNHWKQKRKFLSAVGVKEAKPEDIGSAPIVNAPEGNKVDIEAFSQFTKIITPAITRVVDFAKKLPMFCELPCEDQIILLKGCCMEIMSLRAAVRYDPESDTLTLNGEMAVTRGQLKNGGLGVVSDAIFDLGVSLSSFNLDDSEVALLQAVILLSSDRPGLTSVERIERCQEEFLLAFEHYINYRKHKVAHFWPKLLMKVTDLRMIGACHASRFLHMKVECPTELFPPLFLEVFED
Chain of human Thyroid hormone Receptor beta (TRb), THRB (gene 7068) (P10828 whole entry, looked up, the tested form may be a part): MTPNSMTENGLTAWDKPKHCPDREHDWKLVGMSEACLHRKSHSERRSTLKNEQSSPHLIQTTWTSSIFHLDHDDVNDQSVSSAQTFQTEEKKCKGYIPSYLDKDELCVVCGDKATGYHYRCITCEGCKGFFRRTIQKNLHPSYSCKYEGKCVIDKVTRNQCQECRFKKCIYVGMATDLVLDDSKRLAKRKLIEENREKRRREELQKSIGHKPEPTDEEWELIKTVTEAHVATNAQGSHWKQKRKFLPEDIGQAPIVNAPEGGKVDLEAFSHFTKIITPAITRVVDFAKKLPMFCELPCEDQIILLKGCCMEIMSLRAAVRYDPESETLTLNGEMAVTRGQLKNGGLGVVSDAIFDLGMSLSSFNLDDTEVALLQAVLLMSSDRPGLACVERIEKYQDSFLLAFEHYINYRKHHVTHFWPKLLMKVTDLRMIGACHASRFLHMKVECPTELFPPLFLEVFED

Take `CC(C)NC(=O)N1CC(=O)N(c2cc(Cl)cc(Cl)c2)C1=O`: the outcome in test [1], in [2], in [3], in test [4], in test [5] and in test [6] was inactive.
`C=C(C)CN(CC)c1c([N+](=O)[O-])cc(C(F)(F)F)cc1[N+](=O)[O-]`: the outcome in [1], in test [3], in test [4], in test [5], in [6] and in test [7] was inactive.
Turning to `Cc1c(COC(=O)[C@@H]2[C@H](/C=C(\Cl)C(F)(F)F)C2(C)C)cccc1-c1ccccc1`, the compound was classed as inactive in test [2], in [4], in test [5] and in test [6].
Take `COC(=O)c1c(C(F)F)nc(C(F)(F)F)c(C2=NCCS2)c1CC(C)C`: the outcome in test [8], in test [10], in test [11], in test [13] and in test [14] was inactive. In addition, the results for the AC50 in test [9] and in test [12] were 7.98 µM (active) and 13.8 µM (active), respectively.
With `CCN(CC)C(=O)C(C)Oc1cccc2ccccc12` (centres undefined), the outcome in test [1], in [2], in test [3], in test [4], in test [5] and in test [6] was inactive. For the same compound, the compound was called inactive in test [7], in test [16] and in test [17]. Also, the AC50 – broadly, the concentration at which the activity in the assay is half-maximal – with PGR (gene 5241) [15] is 28.4 µM (active).
As for `CSC(=O)c1c(C(F)F)nc(C(F)(F)F)c(C(=O)SC)c1CC(C)C`, in [7], the call was inactive.
For the compound `COP(=S)(OC)SCn1nnc2ccccc2c1=O`, the outcome in test [1], in test [2], in test [3], in test [4], in [18] and in test [5] was inactive. Besides, the call in test [6] and in test [7] was inactive.
As for `COP(=S)(OC)Oc1ccc([N+](=O)[O-])c(C)c1`, the outcome in test [1], in test [2], in test [3], in [4], in test [5] and in test [6] was inactive. For the same compound, the compound was called inactive in [7].
For `CC1(C)CCC(=Cc2ccc(Cl)cc2)C1(O)Cn1cncn1` (centres undefined), the call in test [1], in test [2], in [4], in test [5], in test [6] and in test [7] was inactive. The result (with PGR (gene 5241) [19]; with PGR (gene 5241) [15]; in test [16]; in [17]; with PGR (gene 5241) [20]) was inactive.
Regarding `CC1(C)C(C=C(Cl)Cl)C1C(=O)OC(C#N)c1cccc(Oc2ccccc2)c1` (centres undefined), the AC50 in test [1] is 12.6 µM (active). The outcome in test [2], in [3], in test [4], in [5], in test [6] and in [7] was inactive.
Turning to `N#Cc1c[nH]cc1-c1cccc2c1OC(F)(F)O2`, the call in [1], in test [2], in test [3], in test [4], in [5] and in test [7] was inactive. The compound was classed as inactive in test [16] and in test [17]. Further, the AC50 in [4] was 100 µM (active); in test [5] it was 100 µM (active); in test [6], 100 µM (active) and 60.7 µM (active); with PGR (gene 5241) [15], 2.42 µM (active).

(Values after PubChem BioAssay (EPA / NIEHS).)
